Potency and outcome data for two compounds are collected here from PubChem BioAssay (Tox21).

Assay [1] can be described thus: qHTS assay for small molecule agonists of the p53 signaling pathway (AID 651631; calls by dose curve; further: nearly all actives have a fitted effect of over 15% in size). The method, boiled down: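 We treat p53RE-bla HCT-116 cells with compounds for 16 h at 37 °C, add LiveBLAzer B/G FRET substrate for 2 h at room temperature, and measure fluorescence intensity.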
The nature of assay [2]: qHTS assay for small molecules that induce genotoxicity in human embryonic kidney cells expressing luciferase-tagged ATAD5 (AID 651632). Further: nearly all actives have a fitted effect of over 15% in size. The essentials: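 HEK293T cells carrying a luciferase reporter tagged to ATAD5 were exposed to compound or DMSO vehicle for 16 hr at 37C, 5% CO2. Amplite was added, and after 30 min at room temperature luciferase activity was read as a marker of ATAD5 induction.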
In general terms: Quantitative high-throughput screening tests each substance at several concentrations.

Assay [3] can be described thus: qHTS assay for small molecule agonists of the p53 signaling pathway - cell viability (AID 651633; calls by dose curve;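 further: p53RE-bla HCT reporter cells with a stable beta-lactamase p53 reporter; series mostly up to about 83 µM; nearly all actives have a fitted effect of over 30% in size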). The essentials: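 Viability counter-read: CellTiter-Glo luminescence (30 min, room temperature) in the same p53RE-bla plates. These plates had been exposed to compounds for 16 h at 37 C.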
Assay [4] in a line: qHTS assay for small molecules that induce genotoxicity in human embryonic kidney cells expressing luciferase-tagged ATAD5 - cell viability (AID 651634; calls by dose curve; further: potency means the concentration at half of the fitted maximal effect; nearly all actives have a fitted effect of over 25% in size). The essentials: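 HEK293T cells expressing luciferase-tagged ATAD5 were exposed to compound or DMSO for 15.5 hr at 37C, 5% CO2. Viability was then read as live-cell protease activity by CellTiter-Fluor fluorescence after 30 min at 37C.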

The nature of assay [5]: qHTS assay for small molecule disruptors of the mitochondrial membrane potential - cell viability (AID 720634; calls by dose curve;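 further: human HepG2 liver cancer cells; series mostly up to about 83 µM; nearly all actives have a fitted effect of over 20% in size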). The method, boiled down:
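HepG2 cells seeded overnight at 37 C, then exposed to compound or DMSO for 1 hr at 37 C, 5% CO2. m-MPI dye added, then CellTiter-Glo for 30 min at room temperature; viability read as ATP luminescence.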

The nature of assay [6]: qHTS assay for small molecule disruptors of the mitochondrial membrane potential (AID 720635). Further: potency means the concentration at half of the fitted maximal effect. The method, boiled down: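 Mitochondrial membrane potential tracked with Mito-MPS dye, red aggregates (ex 540/em 590 nm) against green monomers (ex 490/em 535 nm). Compound treatment 1 hr at 37C, dye 30 min in HepG2.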
Assay [7] in a line: qHTS assay to test for compound auto fluorescence at 460 nm (blue) in HEK293 cells (AID 720678). The essentials: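 HEK293 cells (2,000/well, medium with 10% dialyzed FBS) attached 4-5 hr, then exposed to compound overnight at 37C, 5% CO2. Blue fluorescence read at 405/460 nm, with triamterene as reference fluorophore.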
Assay [8] in a line: qHTS assay to test for compound auto fluorescence at 590 nm (red) in HEK293 cells (AID 720679). The essentials: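 HEK293 cells (2,000/well, 10% dialyzed FBS) attached 4-5 hr, then dosed with compound or DMSO and incubated overnight at 37C, 5% CO2. Red fluorescence read at 540/590 nm, Rose Bengal sodium as reference fluorophore.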
A short description of assay [9]: qHTS assay to test for compound auto fluorescence at 535 nm (green) in HEK293 cells (AID 720680).
A short description of assay [10]: qHTS assay to test for compound auto fluorescence at 460 nm (blue) in HEK293 cell free culture (AID 720681). The method, boiled down:
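Blue fluorescence (Ex 405/Em 460 nm, triamterene-equivalent) was read immediately after pin transfer of compound or DMSO into medium (DMEM, 10% FBS) without cells.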

Assay [11] can be described thus: qHTS assay to test for compound auto fluorescence at 590 nm (red) in HEK293 cell free culture (AID 720683). The essentials: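 Red-channel autofluorescence of compounds in culture medium (DMEM, 10% FBS), no cells, measured at 540/590 nm. Rose Bengal sodium is the reference fluorophore for equivalence.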
A short description of assay [12]: qHTS assay to test for compound auto fluorescence at 590 nm (red) in HepG2 cell free culture (AID 720684). The method, boiled down: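 Steps: dispense MEM/10% FBS medium, no cells; pin compound or DMSO vehicle; read red channel, Ex/Em 540/590 nm. Output given as Rose Bengal sodium equivalents.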
Assay [13] is described as follows: qHTS assay to test for compound auto fluorescence at 460 nm (blue) in HepG2 cell free culture (AID 720685). The method, boiled down:
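Compound (23 nL) or DMSO pinned into cell-free MEM with 10% FBS; blue fluorescence read at 405/460 nm excitation/emission, expressed as auto-fluorescence equivalency to triamterene.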

A short description of assay [14]: qHTS assay to test for compound auto fluorescence at 460 nm (blue) in HepG2 cells (AID 720687). The method, boiled down: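 Blue-channel autofluorescence (Ex/Em 405/460 nm, triamterene-equivalent) was measured after 1 hr compound exposure at 37 C, 5% CO2. Cells were HepG2, plated overnight at 37 C in MEM plus 10% FBS.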
The target of assay [15] is Glucocorticoid receptor (Homo sapiens) (UniProt P04150). Kind of assay: qHTS assay to identify small molecule agonists of the glucocorticoid receptor (GR) signaling pathway (AID 720691; active means well fitted activation curve with a large enough effect in the signal ratio in the repeat runs, not every such curve was filed as active; the % refers to the signal ratio). The essentials: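 GR-bla HeLa cells (beta-lactamase reporter under glucocorticoid response element) were plated 4 h at 37 C/5% CO2, given compounds in DMSO, and incubated 18 h at 37 C. LiveBLAzer B/G FRET substrate was added for 2 h at room temperature, then fluorescence intensity read.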
Chain of Glucocorticoid receptor (Homo sapiens) (P04150 whole entry, looked up): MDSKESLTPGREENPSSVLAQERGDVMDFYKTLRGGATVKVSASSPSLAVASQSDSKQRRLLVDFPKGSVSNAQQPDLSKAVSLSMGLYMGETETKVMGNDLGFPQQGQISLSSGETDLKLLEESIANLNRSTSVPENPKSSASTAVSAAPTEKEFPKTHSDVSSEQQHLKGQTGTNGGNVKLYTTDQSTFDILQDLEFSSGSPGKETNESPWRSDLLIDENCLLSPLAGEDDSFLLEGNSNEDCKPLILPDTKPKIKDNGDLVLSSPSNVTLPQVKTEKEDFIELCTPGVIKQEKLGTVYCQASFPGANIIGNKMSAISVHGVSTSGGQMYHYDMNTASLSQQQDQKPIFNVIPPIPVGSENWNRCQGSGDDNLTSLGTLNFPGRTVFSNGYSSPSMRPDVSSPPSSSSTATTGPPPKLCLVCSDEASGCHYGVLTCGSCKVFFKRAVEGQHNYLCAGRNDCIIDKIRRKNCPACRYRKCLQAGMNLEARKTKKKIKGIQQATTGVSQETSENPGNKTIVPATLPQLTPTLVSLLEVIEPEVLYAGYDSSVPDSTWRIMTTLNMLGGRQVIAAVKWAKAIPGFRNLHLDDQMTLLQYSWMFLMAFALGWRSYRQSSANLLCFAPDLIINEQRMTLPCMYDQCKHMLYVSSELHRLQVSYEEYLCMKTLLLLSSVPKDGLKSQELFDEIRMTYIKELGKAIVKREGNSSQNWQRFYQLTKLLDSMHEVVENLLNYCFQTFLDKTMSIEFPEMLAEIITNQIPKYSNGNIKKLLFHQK

A short description of assay [16]: qHTS assay to identify small molecule antagonists of the glucocorticoid receptor (GR) signaling pathway - cell viability counter screen (AID 720693). Further: nearly all actives have a fitted effect of over 55% in size.
Assay [17] in a line: qHTS assay for identifying genotoxic compounds that show differential cytotoxicity against isogenic chicken DT40 cell lines with known DNA damage response pathways - wild type cell line (AID 743012). Further: potency means the concentration at half of the fitted maximal effect; nearly all actives have a fitted effect of over 60% in size. The method, boiled down:
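Parental DNA repair-proficient DT40 cells, 300 per well, were pre-incubated ~0.5 h at 37 C/5% CO2, pin-dosed with compounds in DMSO, then incubated 40 h. Viability was read as CellTiter-Glo luminescence after 30 min at room temperature.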

A short description of assay [18]: qHTS assay for identifying genotoxic compounds that show differential cytotoxicity against isogenic chicken DT40 cell lines with known DNA damage response pathways - Rev3 mutant cell line (AID 743014). Further: potency means the concentration at half of the fitted maximal effect; nearly all actives have a fitted effect of over 55% in size.
Assay [19] is described as follows: qHTS assay for identifying genotoxic compounds that show differential cytotoxicity against isogenic chicken DT40 cell lines with known DNA damage response pathways - Rad54/Ku70 mutant cell line (AID 743015). Further: potency means the concentration at half of the fitted maximal effect; nearly all actives have a fitted effect of over 60% in size.
Assay [20] in a line: qHTS assay to identify small molecule antagonists of the androgen receptor (AR) signaling pathway - cell viability counter screen (AID 743033; further: nearly all actives have a fitted effect of over 45% in size).
For assay [21], the target named is Androgen receptor (Homo sapiens) (UniProt P10275). Kind of assay: qHTS assay to identify small molecule agonists of the androgen receptor (AR) signaling pathway using the MDA cell line (AID 743040; further: nearly all actives have a fitted effect of over 20% in size). The method, boiled down:
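Cells plated, 5 h at 37C/0% CO2; compound or DMSO pinned; 16 h at 37C; ONE-Glo added; luminescence measured after 30 min at room temperature. Reporter line: MDA-kb2 with MMTV-luciferase responsive to AR and GR.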

For assay [22] the target is unchanged. Kind of assay: qHTS assay to identify small molecule antagonists of the androgen receptor (AR) signaling pathway using the MDA cell line (AID 743042; further: nearly all actives have a fitted effect of over 55% in size). The method, boiled down: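 Antagonist mode: compounds plus R1881 agonist added to MDA-kb2 AR-luc cells, incubated 16 h at 37C. Luciferase reporter luminescence quantified, with multiplexed CellTiter-Fluor readout for cell viability.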

The nature of assay [23]: qHTS assay to identify small molecule antagonists of the thyroid receptor (TR) signaling pathway - cell viability counter screen (AID 743064). Further: potency means the concentration at half of the fitted maximal effect; nearly all actives have a fitted effect of over 50% in size. The essentials: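 In rat pituitary GH3.TRE-Luc reporter cells co-exposed to compound and 1 nM T3 for 23.5 h, cytotoxicity was assessed with CellTiter-Fluor in the same wells, read by fluorescence.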
For assay [24], the system named is thyroid hormone receptor (rat, GH3 cells). Kind of assay: qHTS assay to identify small molecule agonists of the thyroid receptor (TR) signaling pathway (AID 743066; calls by dose curve).
The nature of assay [25]: qHTS assay to identify small molecule antagonists of the estrogen receptor alpha (ER-alpha) signaling pathway - cell viability counter screen (AID 743074; calls by dose curve;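 further: HEK293 cells carrying ER-alpha-UAS-bla reporter stimulated with 17beta-estradiol; nearly all actives have a fitted effect of over 45% in size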).
Assay [26] deals with Estrogen receptor (Homo sapiens) (UniProt P03372). Briefly: qHTS assay to identify small molecule agonists of the estrogen receptor alpha (ER-alpha) signaling pathway (AID 743075; calls by dose curve;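 further: HEK293 GripTite cells with ER-alpha and UAS-driven beta-lactamase reporter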).
Chain of Estrogen receptor (Homo sapiens) (P03372 whole entry, looked up): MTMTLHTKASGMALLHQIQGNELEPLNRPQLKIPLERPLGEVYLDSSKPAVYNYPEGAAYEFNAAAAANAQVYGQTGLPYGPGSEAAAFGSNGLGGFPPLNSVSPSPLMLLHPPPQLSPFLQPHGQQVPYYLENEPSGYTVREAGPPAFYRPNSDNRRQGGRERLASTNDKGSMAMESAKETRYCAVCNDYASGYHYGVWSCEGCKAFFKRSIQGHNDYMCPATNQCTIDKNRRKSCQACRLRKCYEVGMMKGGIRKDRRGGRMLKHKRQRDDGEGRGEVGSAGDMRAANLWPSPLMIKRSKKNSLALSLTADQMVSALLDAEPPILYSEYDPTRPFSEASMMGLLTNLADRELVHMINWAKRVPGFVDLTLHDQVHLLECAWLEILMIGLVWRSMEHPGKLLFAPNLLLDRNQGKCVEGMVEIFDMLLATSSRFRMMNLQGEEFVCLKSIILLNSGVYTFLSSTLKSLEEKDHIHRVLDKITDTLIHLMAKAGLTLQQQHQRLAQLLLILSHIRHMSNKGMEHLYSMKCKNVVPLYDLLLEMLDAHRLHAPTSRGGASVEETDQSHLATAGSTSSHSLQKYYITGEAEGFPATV
Assay [27] has the same target. Briefly: qHTS assay to identify small molecule agonists of the estrogen receptor alpha (ER-alpha) signaling pathway using the BG1 cell line (AID 743079). Further: nearly all actives have a fitted effect of over 20% in size.
A short description of assay [28]: qHTS assay to identify small molecule antagonists of the estrogen receptor alpha (ER-alpha) signaling pathway using the BG1 cell line (AID 743080; calls by dose curve;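 further: BG1 cells stimulated with 17beta-estradiol alongside compound; series mostly up to about 70 µM; nearly all actives have a fitted effect of over 25% in size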). The essentials:
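BG1-Luc-4E2 cells (endogenous full-length ER-alpha, 4xERE luciferase) hormone-starved 5 days in charcoal-stripped FBS, plated 4,000/well for 24 h, then compound plus 17beta-estradiol for 21.5 h at 37 C; ONE-Glo luminescence read.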

The nature of assay [29]: qHTS assay to identify aromatase inhibitors - cell viability counter screen (AID 743084).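 Further: cells stimulated with testosterone during compound exposure; potency means the concentration at half of the fitted maximal effect; nearly all actives have a fitted effect of over 55% in size.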
Assay [30] can be described thus: qHTS assay to identify small molecule that activate the aryl hydrocarbon receptor (AhR) signaling pathway - cell viability counter screen (AID 743086). Further: potency means the concentration at half of the fitted maximal effect; nearly all actives have a fitted effect of over 45% in size. The method, boiled down: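 Cytotoxicity counter screen: CellTiter-Fluor signal (30 min, 37 C) in 4000 HepG2 cells/well carrying the DRE-luciferase reporter, following 24 h compound exposure at 37 C.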
Assay [31] deals with Peroxisome proliferator-activated receptor gamma (Homo sapiens) (UniProt P37231). Briefly: qHTS assay to identify small molecule agonists of the peroxisome proliferator-activated receptor gamma (PPARg) signaling pathway (AID 743094; active means well fitted activation curve with a large enough effect in the signal ratio in the repeat runs, not every such curve was filed as active; the % refers to the signal ratio). The method, boiled down:
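GeneBLAzer PPARg UAS-bla HEK293H cells carrying a stably integrated beta-lactamase reporter were pre-incubated 5 h at 37C, then exposed to compounds in DMSO for 17 h at 37C; LiveBLAzer B/G FRET substrate was added for 1 h at room temperature and fluorescence read.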

The target in assay [32] is Acetylcholinesterase (Homo sapiens) (UniProt P22303). Kind of assay: Acetylcholinesterase (AChE) small molecule antagonists: enzyme-based qHTS assay (AID 1347397; calls by dose curve; further: nearly all actives have a fitted effect of over 55% in size). The following applies: Potency: AChE enzyme activity inhibition; outcome: AChE enzyme activity inhibition. The essentials:
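rhAChE 50 mU/mL (dispensed) + cpd or DMSO, 30 min RT; add DTNB/acetylthiocholine cocktail, 10 min RT; colorimetric thiocholine readout. qHTS, 1536-well format.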

The target is the same in assay [33]. Kind of assay: Acetylcholinesterase (AChE) small molecule antagonists: fluorescence cell-based qHTS assay (AID 1347398; calls by dose curve; further: nearly all actives have a fitted effect of over 50% in size). The settings on record: Potency: AChE activity; outcome: AChE activity. The method, boiled down: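 Read-out is Thiolite Green fluorescence at Ex/Em = 490/520 nm, formed by reaction with thiocholine released when cellular AChE in SH-SY5Y cells hydrolyzes acetylthiocholine. Compounds were preincubated 30 min at 37 C before substrate.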

Assay [34] has the same target. Kind of assay: Acetylcholinesterase (AChE) small molecule antagonists: enzyme-based qHTS assay with human liver microsomes (AID 1347399; calls by dose curve; further: nearly all actives have a fitted effect of over 60% in size). The settings on record: Potency: qHTS inhibition; outcome: qHTS inhibition. The essentials: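 Recombinant human AChE (50 mU/mL in the enzyme mix) and human liver microsomes (0.25 mg/mL final) were preincubated with compound and NADPH (0.25 mg/mL final) for 30 min at 37 C. Acetylthiocholine/DTNB was then added; thiocholine was read colorimetrically after 10 min at room temperature.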

A number with no mark means an inactive call. Results filed as inconclusive are left out. The source made the active and inactive calls. Unless noted, the call rests on the fitted dose curve; in most records, active means well fitted curve in the direction sought with a large enough effect in the repeat runs; inconclusive means weak or mixed curves; inactive means no such curve, though single readings can be large; an effect the other way counts as inactive or inconclusive.

Chain of Acetylcholinesterase (Homo sapiens) (P22303 whole entry, looked up): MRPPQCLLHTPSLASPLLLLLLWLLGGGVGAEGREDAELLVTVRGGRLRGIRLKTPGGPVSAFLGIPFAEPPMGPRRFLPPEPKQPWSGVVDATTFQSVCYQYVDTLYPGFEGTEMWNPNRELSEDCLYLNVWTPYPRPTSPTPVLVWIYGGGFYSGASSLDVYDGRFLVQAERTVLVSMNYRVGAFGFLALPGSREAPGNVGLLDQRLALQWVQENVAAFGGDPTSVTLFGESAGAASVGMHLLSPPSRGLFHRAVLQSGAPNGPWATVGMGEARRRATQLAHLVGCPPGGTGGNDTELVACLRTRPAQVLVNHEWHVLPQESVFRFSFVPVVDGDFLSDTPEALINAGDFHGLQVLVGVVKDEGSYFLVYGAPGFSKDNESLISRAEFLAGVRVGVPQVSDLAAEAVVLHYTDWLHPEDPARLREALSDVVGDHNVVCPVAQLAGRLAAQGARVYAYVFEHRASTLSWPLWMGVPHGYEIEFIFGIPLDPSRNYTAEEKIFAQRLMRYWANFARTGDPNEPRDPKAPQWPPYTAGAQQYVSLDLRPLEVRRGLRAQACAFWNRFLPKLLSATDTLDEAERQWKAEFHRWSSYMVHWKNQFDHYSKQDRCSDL
Chain of Androgen receptor (Homo sapiens) (P10275 whole entry, looked up): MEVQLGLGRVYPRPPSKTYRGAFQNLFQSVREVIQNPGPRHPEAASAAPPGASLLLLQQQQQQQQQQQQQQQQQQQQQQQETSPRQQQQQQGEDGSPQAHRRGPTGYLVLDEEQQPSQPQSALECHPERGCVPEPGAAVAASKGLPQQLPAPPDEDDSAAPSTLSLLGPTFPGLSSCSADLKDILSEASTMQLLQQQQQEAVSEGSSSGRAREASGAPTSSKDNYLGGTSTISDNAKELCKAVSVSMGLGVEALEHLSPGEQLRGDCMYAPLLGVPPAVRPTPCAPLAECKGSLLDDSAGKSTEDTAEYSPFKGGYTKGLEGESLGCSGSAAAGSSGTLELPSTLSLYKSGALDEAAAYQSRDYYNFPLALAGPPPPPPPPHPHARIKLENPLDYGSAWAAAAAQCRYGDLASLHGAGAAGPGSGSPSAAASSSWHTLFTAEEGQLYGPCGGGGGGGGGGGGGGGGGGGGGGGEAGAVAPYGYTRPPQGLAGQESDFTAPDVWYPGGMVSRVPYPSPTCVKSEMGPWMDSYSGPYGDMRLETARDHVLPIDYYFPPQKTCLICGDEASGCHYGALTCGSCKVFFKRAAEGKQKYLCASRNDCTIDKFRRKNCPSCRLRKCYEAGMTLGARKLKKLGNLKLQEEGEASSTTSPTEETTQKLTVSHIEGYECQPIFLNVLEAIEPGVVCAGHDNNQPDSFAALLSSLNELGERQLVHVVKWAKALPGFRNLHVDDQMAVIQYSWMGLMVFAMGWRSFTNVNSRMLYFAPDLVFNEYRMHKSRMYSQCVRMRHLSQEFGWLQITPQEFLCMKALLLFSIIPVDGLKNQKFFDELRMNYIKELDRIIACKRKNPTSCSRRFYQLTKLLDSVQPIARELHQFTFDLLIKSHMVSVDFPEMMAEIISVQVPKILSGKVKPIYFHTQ
Chain of Peroxisome proliferator-activated receptor gamma (Homo sapiens) (P37231 whole entry, looked up): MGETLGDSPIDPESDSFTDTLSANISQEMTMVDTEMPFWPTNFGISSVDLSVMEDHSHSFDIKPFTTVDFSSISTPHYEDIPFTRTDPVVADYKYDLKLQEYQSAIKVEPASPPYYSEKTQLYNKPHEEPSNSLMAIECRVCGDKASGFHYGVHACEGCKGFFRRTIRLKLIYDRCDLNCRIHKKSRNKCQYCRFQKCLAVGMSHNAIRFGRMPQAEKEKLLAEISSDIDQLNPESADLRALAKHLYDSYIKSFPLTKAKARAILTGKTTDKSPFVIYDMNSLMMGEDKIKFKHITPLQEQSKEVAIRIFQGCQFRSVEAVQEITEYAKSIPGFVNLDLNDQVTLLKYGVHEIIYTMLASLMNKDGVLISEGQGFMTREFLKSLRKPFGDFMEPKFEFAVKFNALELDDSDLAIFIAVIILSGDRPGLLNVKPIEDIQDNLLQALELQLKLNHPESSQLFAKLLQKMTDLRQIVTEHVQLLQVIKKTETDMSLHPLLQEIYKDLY

For `N#CC(C#N)=Cc1cc(O)c(O)c(O)c1`, the Potency entry in [1], in assay [2], in assay [3], in assay [5], in assay [7] and in [9] was “inactive” in each case. For the same compound, the Potency entry in assay [10], in assay [13], in assay [14], in assay [15], in assay [16] and in [20] was “inactive” throughout. The Potency result in [21], in assay [22], in assay [24], in assay [25], in [26] and in assay [27] was “inactive” throughout. In addition, the Potency entry in [28] and in assay [31] was “inactive” each time. In addition, the Potency is 29.8 µM (active) in assay [4]; 5.96 µM (active) in assay [6]; 21.1 µM (active) in assay [17]; 26.6 µM (active) in assay [18]; 21.1 µM (active) in assay [19]; 26.6 µM (active) in [23]. Moreover, the Potency is 26.6 µM (active) in assay [29] and 13.3 µM (active) in assay [30]. For the same compound, the compound was classed as inactive in [8], in [11] and in assay [12].
Consider `O=c1[nH]c2cc(C(F)(F)F)c(N3CCOCC3)cc2n(CP(=O)(O)O)c1=O`, for which the Potency result in assay [32], in [33] and in assay [34] was “inactive” throughout.
